Source: PubChem
An excerpt weighted towards active compounds, which were near 3% of everything screened.
SNCA expr inhib: Primary qHTS assay for inhibitors of alpha-synuclein gene (SNCA) expression; AID 1671194, 2021; hit rate 0.17% among 140,000; Potency, µM (highest dose often 57.2 µM), inactives show at the highest dose activity change, negative = inhibition, most hits filed as inhibitors; HEK-293 SNCA-luciferase knock-in, luminescence, 24 h;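 note: potency is the fitted concentration of half-maximal effect; plate controls were DMSO cells for no effect and cell-free wells for full effect; nearly all actives have a fitted effect of over 45% in size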
IP6K1 inh: Primary qHTS assay for small molecule inhibitors of Inositol hexaphosphate kinase 1 (IP6K1); Inositol hexakisphosphate kinase 1 (Homo sapiens), Q92551; IP6K1 kinase, ADP-Glo luminescence, 2 h; hits give low values; activity change, % (series mostly up to about 58 µM); hit rate 0.81% among 140,000; in the data active = activity change below about -25%; note: % is set by controls: 0 for no effect and ±100 for the full control effect
Target sequence (Q92551 whole entry, looked up): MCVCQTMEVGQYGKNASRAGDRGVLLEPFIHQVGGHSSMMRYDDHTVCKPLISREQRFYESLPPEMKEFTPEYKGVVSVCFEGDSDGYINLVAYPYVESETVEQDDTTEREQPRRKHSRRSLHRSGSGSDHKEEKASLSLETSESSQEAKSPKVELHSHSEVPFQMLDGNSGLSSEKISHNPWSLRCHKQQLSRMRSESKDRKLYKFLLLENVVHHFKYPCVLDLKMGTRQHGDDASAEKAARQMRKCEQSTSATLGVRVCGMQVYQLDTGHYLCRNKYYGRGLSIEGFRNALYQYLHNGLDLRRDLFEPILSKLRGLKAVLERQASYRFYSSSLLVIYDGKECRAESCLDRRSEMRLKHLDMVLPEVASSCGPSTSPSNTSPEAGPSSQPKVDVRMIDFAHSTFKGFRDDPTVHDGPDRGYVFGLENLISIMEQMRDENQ
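ADP-Glo luminescence measures ADP made by human IP6K1 during a 2 h RT reaction with ATP/IP6 (mix at 1.3 mM/130 uM); top library doses 57.5 and 19.1 uM final.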
HEK293 viab: GF-AFC viability counterscreen for inhibitors of alpha-synuclein gene (SNCA) expression. HEK-293-SNCA-luc viability, GF-AFC fluorescence, 24 h. Potency, µM (doses to about 57.1 µM), inactives show at the highest dose activity change, negative = cytotoxicity, hits mostly cytotoxic. hit rate 0.12% among 150,000. AID 1671193, 2021;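 note: potency is the fitted concentration of half-maximal effect; 0% = DMSO-treated cells and -100% = medium-only wells without cells; nearly all actives have a fitted effect of over 30% in size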
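HEK-293-SNCA-luc cells (1500/well) plated 24 h, then exposed 24 h to a dilution series; GF-AFC added 30 min at 37C, fluorescence 405/540 nm; normalised to medium-only and DMSO wells, Hill fit.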
KDM5B inh: Primary screen for KDM5B Histone Demethylases FDH-coupled qHTS | hit rate 2.6% among 220,000 | KDM5B demethylase, FDH-coupled NADH fluorescence (FDH is formaldehyde dehydrogenase) | Potency, µM (top dose mostly 57.7 µM), hits mostly inhibitors | Lysine-specific demethylase 5B (Homo sapiens), Q9UGL1; note: potency is the fitted concentration of half-maximal effect; 0% is about no effect; nearly all actives have a fitted effect of over 70% in size
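Compound dilutions met 200 nM (final) KDM5BΔAP for 10 min at room temperature before substrate addition. The substrate mix held 12.5 µM H3K4me3 with cofactors 25 µM α-ketoglutarate and 50 µM Fe²⁺. NADH signal gain over 30 min defined activity.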
* hit, by the source's call; [ ] = remark or other dose. Unless noted, calls come from the whole dose curve; as a rule, active = well fitted curve in the direction sought with a large enough effect; inconclusive = small, poorly fitted or top-dose-only effect, or another doubt; inactive = no such curve, though single readings can be large; an effect the other way counts as inactive or inconclusive.

Results for CCC(CC)C(=O)NC[C@H]1O[C@@H](CC(=O)N2CCN(c3ccccn3)CC2)[C@H](O)[C@@H]1O ?
SNCA expr inhib: 6%[87.6 µM]; IP6K1 inh: 2; HEK293 viab: 4%[87.6 µM]; KDM5B inh: 32µM*

How did CSc1ccc(-c2cccc(C(=O)NCC(=O)N3CCN(c4ncccn4)CC3)c2)cc1 do in these assays?
SNCA expr inhib: 8%; IP6K1 inh: 0; HEK293 viab: -24%

How did CCCN(C)C(=O)CCc1ccnc(N2CCOCC2)c1 do in these assays?
SNCA expr inhib: -2%; IP6K1 inh: -1; HEK293 viab: -10%; KDM5B inh: 25µM*

How did COc1ccccc1-c1nnc([C@H]2CCN(Cc3ncc[nH]3)C2)o1 do in these assays?
SNCA expr inhib: 1%[87.6 µM]; IP6K1 inh: 21; HEK293 viab: -2%[87.6 µM]; KDM5B inh: 40µM*

What do the screens show for `Cc1ccc2oc(C(=O)NC3CC(=O)N(C(C)C)C3)c(C)c2c1` (stereo not given)?
SNCA expr inhib: 27%; IP6K1 inh: 11; HEK293 viab: -5%; KDM5B inh: 25µM*

How did CC(=O)Oc1c(-c2ccc(NC(=O)C3CC3)cc2)c(-c2ccc3c(c2)OCO3)nn1-c1cccc(C)c1 do in these assays?
SNCA expr inhib: 10%; IP6K1 inh: -5; HEK293 viab: -2%; KDM5B inh: 35µM*

What do the screens show for `O=C(O)c1ccc(CS(=O)(=O)c2ccccc2)cc1`?
KDM5B inh: inactive

How did O=C1CC2(CCN(C(=O)c3ccc4c(c3)OCO4)CC2)Oc2ccccc21 do in these assays?
SNCA expr inhib: 6%; IP6K1 inh: 17; HEK293 viab: -13%; KDM5B inh: 25µM*

How did CC(=O)N1CCCC2(C1)CN(C)c1ccc(C(=O)NCC(F)(F)F)cc12 (stereo not given) do in these assays?
SNCA expr inhib: 6%[87.6 µM]; IP6K1 inh: 3; HEK293 viab: 6%[87.6 µM]; KDM5B inh: inconclusive

Results for COc1cc(F)ccc1-c1ccnc2ncnn12 ?
SNCA expr inhib: 4%; IP6K1 inh: 5; HEK293 viab: 6%; KDM5B inh: 25µM*

How did CCOC(=O)c1ccc(N2C(=O)c3n[nH]c(-c4ccco4)c3C2c2ccc(OCC)cc2)cc1 (stereo not given) do in these assays?
SNCA expr inhib: 20µM*; IP6K1 inh: 24; HEK293 viab: inconclusive; KDM5B inh: inconclusive

What do the screens show for `CCOC(=O)C1=C(C)N=C2SC=C(CC(=O)Nc3ccc(C)c(C)c3)N2C1c1cccc(OC)c1` (stereo not given)?
SNCA expr inhib: -8%; IP6K1 inh: -4; HEK293 viab: -11%; KDM5B inh: inconclusive

What do the screens show for `Cc1ccccc1C(=O)N1CCN(Cc2ccccc2-c2ccccc2F)CC1`?
SNCA expr inhib: -11%; IP6K1 inh: -3; HEK293 viab: 7%[12.5 µM]

What do the screens show for `CN(C)C(=O)c1[nH]cnc1C(=O)NCC(C)(C)C`?
KDM5B inh: inactive

How did O=C(c1ncn[nH]1)N1C[C@@H](COCC2CC2)[C@H](c2ccccn2)C1 do in these assays?
SNCA expr inhib: 0.79µM*; IP6K1 inh: 2; HEK293 viab: -24%; KDM5B inh: inactive

How did O=C(O)c1ccc(C(=O)O)nc1 do in these assays?
KDM5B inh: inactive

How did Cc1nn(-c2ccccc2)c2c1C(C)N(CC1CN(C(=O)c3ccccc3F)C1)C2=O (stereo not given) do in these assays?
IP6K1 inh: 9

How did C[C@@H]1CN(C(=O)c2ccc3c(c2)NC(C)(CCCCc2ccccc2)CO3)C[C@H](C)O1 (stereo not given in full) do in these assays?
SNCA expr inhib: -25%[87.6 µM]; IP6K1 inh: -11; HEK293 viab: 11%[87.6 µM]; KDM5B inh: 35µM*

What do the screens show for `O=C(CC1CCCC1)N1CC[C@@]2(O)CCN(Cc3ccccn3)C[C@H]2C1`?
SNCA expr inhib: -14%; IP6K1 inh: 4; HEK293 viab: 0%; KDM5B inh: 25µM*

What do the screens show for `Cc1ccc(CSCC(=O)NCc2ccc3c(c2)OCO3)cc1`?
KDM5B inh: inactive
